# In PubChem BioAssay (NCATS):
# Records with an inconclusive call do not appear. Values without a mark were called inactive. Active and inactive are the calls of the source. The call rests on the fitted dose curve; in most records, active means well fitted curve in the direction sought with a large enough effect in the signal ratio, with a control signal flat (not every such curve was filed as active); inconclusive means small, poorly fitted or top-dose-only effect, or effect the other way, or a change in a side signal; inactive means no such curve, though single readings can be large or run the other way; the % refers to the signal ratio.
# Target: Peroxisome proliferator-activated receptor gamma (Homo sapiens) (UniProt P37231)
# Sequence (P37231 whole entry, looked up): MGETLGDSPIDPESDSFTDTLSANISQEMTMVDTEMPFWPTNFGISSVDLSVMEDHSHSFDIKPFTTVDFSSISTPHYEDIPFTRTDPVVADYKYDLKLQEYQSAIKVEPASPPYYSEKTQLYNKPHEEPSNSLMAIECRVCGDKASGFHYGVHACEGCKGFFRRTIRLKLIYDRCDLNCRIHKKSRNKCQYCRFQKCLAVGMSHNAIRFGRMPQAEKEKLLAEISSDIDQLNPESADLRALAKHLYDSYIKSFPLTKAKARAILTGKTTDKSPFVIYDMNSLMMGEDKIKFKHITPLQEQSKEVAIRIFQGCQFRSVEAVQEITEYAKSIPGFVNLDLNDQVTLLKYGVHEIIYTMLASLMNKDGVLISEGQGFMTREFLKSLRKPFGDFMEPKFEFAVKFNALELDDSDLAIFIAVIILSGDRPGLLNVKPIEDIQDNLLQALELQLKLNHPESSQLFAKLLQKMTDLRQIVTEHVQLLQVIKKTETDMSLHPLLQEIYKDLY
# Assay: qHTS assay for small molecule agonists of peroxisome proliferator-activated receptor gamma signaling (AID 588536)
# Settings: HEK293 PPARg-UAS-bla, beta-lactamase ratio, 16 h, percent of rosiglitazone response, DMSO as zero; series mostly up to 76.7 µM; activation: at the top concentration
# Description: NIH Chemical Genomics Center [NCGC] U.S. Environmental Protection Agency [EPA] National Institutes of Environmental Health Sciences [NIEHS] National Toxicology Program [NTP] NCGC Assay Overview The Peroxisome proliferator-activated receptors (PPARs) are lipid-activated transcription factors of the nuclear receptor superfamily with three distinct subtypes namely PPAR alpha, PPAR delta (also called PPAR beta) and PPAR gamma. All these subtypes heterodimerizes with Retinoid X receptor (RXR) and these heterodimers regulate transcription of various genes. PPAR-gamma (glitazone receptor) agonists have been used in the treatment of type 2 diabetes and dyslipidaemia. It is involved in the regulation of glucose and lipid metabolism. PPAR-gamma activates certain genes like Paraoxonase 1 which is responsible for hydrolyzing organophosphates. PPAR-gamma agonists may also be therapeutically important in the treatment of coronary artery disease, obesity and cancer and atherosclerosis.
# NCGC Assay Protocol Summary Using a beta-lactamase reporter-gene under control of Peroxisome Proliferator-Activated-gamma (PPAR-gamma) response element, a cell-based assay [GeneBLAzer PPAR-gamma-UAS-bla assay developed by Invitrogen] was used to measure PPAR-gamma ligands signaling. GeneBLAzer PPAR-gamma-UAS-bla-HEK293 cells were used with assay medium containing 1% charcoal/dextran treated FBS. The assay was performed in clear bottom black Greiner 1536-well plates. Rosiglitazone was used in the screen as the positive control. Library compounds were measured for their ability to stimulate the reporter gene activity. Compounds were screened in a titration series in 1536-well format. The fluorescence intensity (405 nm excitation, 460/530 nm emission) was measured using an EnVision plate reader. Data was normalized relative to Rosiglitazone control (2 uM, 100%), and DMSO only wells (basal, 0%). Concentration-response titration points for each compound were fitted to the Hill equation yielding concentrations of half-maximal stimulation (EC50) and maximal response (efficacy) values. qHTS protocol for PPAR-gamma beta-lactamase assay in agonist mode [Step] [Parameter] [Value] [Description] 1. Reagent; 6 uL; 3000 cells/well 2. Incubation; 37 C for 6 - 6.5 hrs 3. Compounds; 23 nL; 0.59 nM to 92 uM 4. Controls (Rosiglitazone); 23 nL, - One column with dose response, start 19 uM, 1:3 dilutions in duplicates - Final concentrations of 2 uM and 0.5 uM in two columns 5. Incubation; 37 C for 16 hrs 6. Detection reagent; 1 uL of CCF4-dye 7. Incubation; RT for 2 hrs 8. Detection; Fluorescence; Envision plate reader
SMILES,activation [%],outcome
Cc1cccc(N)c1C,-1.33,–
O=S(=O)(O)F,-0.206,–
Clc1ccc(C(Cl)(Cl)Cl)c(Cl)c1,1.02,–
ClCc1ccccn1,–,inactive
CCN(CC)CCO,-0.127,–
ClC(Cl)C(Cl)Cl,-3.37,–
c1ccc2c(c1)CCNC2,2.12,–
OCC(Cl)CCl (stereo not given),0.38,–
ClCC(Cl)Cl,3.98,–
CC(C)[C@]12CC(=O)[C@H](C)[C@H]1C2,–,inactive
Nc1ccc(Cc2ccc(N)cc2)cc1,–,inactive
O=[N+]([O-])c1cc(Cl)c(Cl)c(Cl)c1,6.65,–
Cc1ccc(N)cc1N,–,inactive
O=NN1CCCCC1,-2.72,–
ClCCOCOCCCl,0.732,–
Clc1ccc(C(c2ccccc2Cl)C(Cl)(Cl)Cl)cc1 (stereo not given),–,inactive
CCCCOC(C)=O,-1.34,–
CC(C)C#N,3.74,–
O=C(O)C(Cl)Br (stereo not given),-1.58,–
O=C(O)c1cccc(Cl)c1,6.13,–

SMILES,activation [%],outcome
Clc1ccc(C(Cl)(Cl)Cl)cc1Cl,2.43,–
O=[N+]([O-])c1ccc2c3c(cccc13)CC2,–,inactive
O=[N+]([O-])CCO,1.21,–
CCCCCCCCCCCCCl,5.29,–
CC(C)(COCC1CO1)COCC1CO1 (stereo not given),1.69,–
CC(C)OC(=O)Cc1ccccc1,-3.12,–
CCCCCC[N+](=O)[O-],2.29,–
Cc1ccc2c(c1N)C(=O)c1ccccc1C2=O,-0.723,–
CCCN(CCC)c1c([N+](=O)[O-])cc(C(F)(F)F)cc1[N+](=O)[O-],–,inactive
O=C(O)C(Cl)(Cl)Br,4.38,–
CCCCOCC1CO1 (stereo not given),1.25,–
CC[N+](=O)[O-],-0.95,–
CC(=O)NNc1ccccc1,-9.72,–
CCC[N+](=O)[O-],2.65,–
Nc1cc(Cl)ccc1O,-6.56,–
CCCCCOC(=O)c1ccccc1C(=O)OCCCCC,–,inactive
CC(C)(Cl)Cl,-0.359,–
CCCCC(CC)COC(=O)c1ccc(C(=O)OCC(CC)CCCC)c(C(=O)OCC(CC)CCCC)c1 (stereo not given),0.304,–
O=C(O)CCl,1.1,–
Oc1cc(Cl)ccc1Cl,–,inactive
